We go through 13 targets from the supplement of paper PMC10849652.

Of roughly 8,800 targets only a part is listed; those with a hit were picked by preference. About 0.5% of all pairs of compound and target were hits. Unmarked numbers belong to inactive results.

What all share (assay): log2 fold change, soluble protein after heating vs DMSO (PISA); higher = thermal stabilisation; K562 lysate, 10 uM; active = over 0.2 and 3.5 SD of the protein, either way, in both replicates (recomputed)
Compound in one assay: CS(=O)(=O)CCNCc1ccc(-c2ccc3ncnc(Nc4ccc(OCc5cccc(F)c5)c(Cl)c4)c3c2)o1 [lapatinib]
The method in brief:
(§1)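 Quantification was by TMTpro 16plex LC-MS/MS with equalised channel sums, applied to the supernatant after 21,000xg for 90 min. Samples were crude K562 extract at 1 mg/mL protein in PBS pH 7.4 with 1 mM MgCl2, treated with 10 μM compound for 30 min, heated for 3 min across 48°C-58°C, pooled and brought to 0.5% NP-40 at 4°C. Values are log-two fold changes in thermal stability relative to solvent controls, from duplicates.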

Compound in the next assay: CS(=O)(=O)N1CCN(Cc2cc3nc(-c4cccc5[nH]ncc45)nc(N4CCOCC4)c3s2)CC1 [pictilisib]
The method in brief:
as §1

Compound in a further assay: C[C@@H](Oc1cc(-c2cnn(C3CCNCC3)c2)cnc1N)c1c(Cl)ccc(F)c1Cl [crizotinib]
In a few lines: as §1

Compound in assay [1]: C[C@H](C1=CC=C(C=C1)C(=O)NC2=C3C=CNC3=NC=C2)N
In a few lines:
as §1

Compound in a further assay: C[C@H](Nc1ncnc2nc[nH]c12)c1cc2cccc(Cl)c2c(=O)n1-c1ccccc1 [duvelisib]
In a few lines: as §1

Compound in a further assay: Cc1cc(Nc2cc(CN3CCOCC3)c3nc(C)c(Cc4ccc(Cl)cc4F)n3n2)n[nH]1 [gandotinib]
In a few lines:
as §1

Compound in another assay: Cc1cc(Nc2cc(N3CCN(C)CC3)nc(Sc3ccc(NC(=O)C4CC4)cc3)n2)n[nH]1 [tozasertib]
The method in brief:
as §1

Compound in another assay: Cc1ccc(-n2nc(C(C)(C)C)cc2NC(=O)Nc2ccc(OCCN3CCOCC3)c3ccccc23)cc1 [doramapimod]
In a few lines: as §1

Compound in a further assay: Cc1ccc(NC(=O)c2ccc(CN3CC[C@H](N(C)C)C3)c(C(F)(F)F)c2)cc1Nc1nccc(-c2cncnc2)n1 [bafetinib]
The method in brief:
as §1

Compound in assay [2]: Cc1cccc(CC(=O)N2CCc3c2ccc(-c2cn(C)c4ncnc(N)c24)c3F)n1
In a few lines: as §1

Sequence of UniProt Q9Y315 (Q9Y315 whole entry, looked up): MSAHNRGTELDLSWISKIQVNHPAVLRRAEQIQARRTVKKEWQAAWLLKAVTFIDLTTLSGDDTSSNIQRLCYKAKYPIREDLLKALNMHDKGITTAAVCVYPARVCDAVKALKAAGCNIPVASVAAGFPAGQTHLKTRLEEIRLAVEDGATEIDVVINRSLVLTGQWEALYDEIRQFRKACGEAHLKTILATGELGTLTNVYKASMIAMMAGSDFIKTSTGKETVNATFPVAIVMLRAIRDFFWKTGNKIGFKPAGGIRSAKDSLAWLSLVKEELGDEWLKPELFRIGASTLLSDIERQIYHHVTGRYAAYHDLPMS
Sequence of UniProt Q9P0U4 (Q9P0U4 whole entry, looked up): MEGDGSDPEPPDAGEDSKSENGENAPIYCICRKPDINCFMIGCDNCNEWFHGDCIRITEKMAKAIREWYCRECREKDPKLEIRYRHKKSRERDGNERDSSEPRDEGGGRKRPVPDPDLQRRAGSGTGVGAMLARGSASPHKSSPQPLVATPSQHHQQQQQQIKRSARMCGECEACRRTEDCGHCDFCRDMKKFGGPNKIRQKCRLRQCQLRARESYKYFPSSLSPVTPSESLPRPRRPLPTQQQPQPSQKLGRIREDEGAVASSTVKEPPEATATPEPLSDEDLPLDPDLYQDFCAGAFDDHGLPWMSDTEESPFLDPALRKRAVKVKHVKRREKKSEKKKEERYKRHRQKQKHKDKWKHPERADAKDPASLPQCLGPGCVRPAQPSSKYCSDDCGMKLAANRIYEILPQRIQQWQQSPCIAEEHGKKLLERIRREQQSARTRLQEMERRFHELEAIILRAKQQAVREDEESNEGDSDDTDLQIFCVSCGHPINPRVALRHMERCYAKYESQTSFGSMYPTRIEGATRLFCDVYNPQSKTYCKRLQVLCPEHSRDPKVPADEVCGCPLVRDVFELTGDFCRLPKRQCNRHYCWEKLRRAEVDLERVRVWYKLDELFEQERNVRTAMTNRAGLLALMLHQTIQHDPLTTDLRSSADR
Sequence of UniProt Q96JB2 (Q96JB2 whole entry, looked up): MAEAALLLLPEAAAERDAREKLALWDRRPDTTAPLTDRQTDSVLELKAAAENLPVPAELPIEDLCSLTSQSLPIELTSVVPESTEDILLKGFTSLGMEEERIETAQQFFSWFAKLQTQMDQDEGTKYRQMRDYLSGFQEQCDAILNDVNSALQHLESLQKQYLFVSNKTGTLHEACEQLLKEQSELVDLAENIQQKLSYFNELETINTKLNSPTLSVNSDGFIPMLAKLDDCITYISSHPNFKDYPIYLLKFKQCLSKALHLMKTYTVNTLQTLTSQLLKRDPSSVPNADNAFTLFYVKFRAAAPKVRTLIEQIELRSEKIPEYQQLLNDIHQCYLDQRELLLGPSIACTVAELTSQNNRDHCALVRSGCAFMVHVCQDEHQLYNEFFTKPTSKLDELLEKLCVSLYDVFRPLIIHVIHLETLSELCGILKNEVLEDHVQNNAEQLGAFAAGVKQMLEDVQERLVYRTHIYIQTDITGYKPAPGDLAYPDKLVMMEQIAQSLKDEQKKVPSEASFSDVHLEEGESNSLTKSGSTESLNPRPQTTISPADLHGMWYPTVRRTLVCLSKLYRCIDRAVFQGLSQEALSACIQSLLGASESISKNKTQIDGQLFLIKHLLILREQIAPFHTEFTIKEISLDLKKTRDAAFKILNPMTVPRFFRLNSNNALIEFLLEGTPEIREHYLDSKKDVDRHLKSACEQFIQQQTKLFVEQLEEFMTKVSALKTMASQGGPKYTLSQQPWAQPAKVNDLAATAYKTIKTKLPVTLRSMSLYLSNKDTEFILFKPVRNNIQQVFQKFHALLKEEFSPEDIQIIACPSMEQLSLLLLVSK
Sequence of UniProt Q9H9E3 (Q9H9E3 whole entry, looked up): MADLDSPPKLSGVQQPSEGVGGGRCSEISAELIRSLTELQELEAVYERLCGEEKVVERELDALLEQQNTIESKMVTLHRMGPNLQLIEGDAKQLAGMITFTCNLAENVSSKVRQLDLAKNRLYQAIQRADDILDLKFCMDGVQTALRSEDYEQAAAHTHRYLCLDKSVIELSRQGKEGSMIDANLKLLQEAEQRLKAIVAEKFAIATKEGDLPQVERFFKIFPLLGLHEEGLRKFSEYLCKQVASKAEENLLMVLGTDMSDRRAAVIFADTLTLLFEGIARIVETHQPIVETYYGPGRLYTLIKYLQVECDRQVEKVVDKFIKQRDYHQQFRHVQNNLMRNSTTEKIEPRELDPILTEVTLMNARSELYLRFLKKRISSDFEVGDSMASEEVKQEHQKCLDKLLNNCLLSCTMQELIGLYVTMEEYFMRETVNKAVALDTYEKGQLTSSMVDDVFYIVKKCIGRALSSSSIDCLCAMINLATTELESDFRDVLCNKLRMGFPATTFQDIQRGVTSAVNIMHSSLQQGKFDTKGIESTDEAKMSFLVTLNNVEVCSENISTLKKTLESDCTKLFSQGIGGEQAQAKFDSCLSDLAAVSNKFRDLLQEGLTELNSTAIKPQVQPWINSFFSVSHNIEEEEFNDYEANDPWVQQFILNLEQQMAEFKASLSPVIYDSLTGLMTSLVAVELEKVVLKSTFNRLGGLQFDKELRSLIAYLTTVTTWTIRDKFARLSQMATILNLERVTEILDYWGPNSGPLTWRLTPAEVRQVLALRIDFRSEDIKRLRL
Sequence of UniProt Q99704 (Q99704 whole entry, looked up): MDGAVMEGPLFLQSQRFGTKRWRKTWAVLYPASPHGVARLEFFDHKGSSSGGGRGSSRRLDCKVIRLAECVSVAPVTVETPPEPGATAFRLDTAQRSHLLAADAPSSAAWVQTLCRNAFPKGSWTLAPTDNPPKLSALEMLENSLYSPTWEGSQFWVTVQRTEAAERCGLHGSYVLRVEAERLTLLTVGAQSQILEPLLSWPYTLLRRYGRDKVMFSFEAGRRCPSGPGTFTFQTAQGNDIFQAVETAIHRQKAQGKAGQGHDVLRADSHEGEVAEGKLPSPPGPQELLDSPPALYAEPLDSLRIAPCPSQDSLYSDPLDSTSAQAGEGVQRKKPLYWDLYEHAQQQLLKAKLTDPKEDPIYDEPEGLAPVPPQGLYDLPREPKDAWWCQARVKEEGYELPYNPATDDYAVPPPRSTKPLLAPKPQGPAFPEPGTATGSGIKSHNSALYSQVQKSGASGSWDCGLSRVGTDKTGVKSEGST
Sequence of UniProt Q9H467 (Q9H467 whole entry, looked up): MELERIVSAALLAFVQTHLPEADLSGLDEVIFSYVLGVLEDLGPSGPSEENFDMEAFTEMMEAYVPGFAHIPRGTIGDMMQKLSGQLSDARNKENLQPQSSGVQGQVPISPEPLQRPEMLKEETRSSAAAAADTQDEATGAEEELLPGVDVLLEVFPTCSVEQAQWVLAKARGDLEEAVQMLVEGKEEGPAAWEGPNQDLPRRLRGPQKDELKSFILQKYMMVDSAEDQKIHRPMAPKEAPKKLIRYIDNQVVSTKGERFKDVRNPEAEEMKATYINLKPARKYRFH
Sequence of UniProt P17661 (P17661 whole entry, looked up): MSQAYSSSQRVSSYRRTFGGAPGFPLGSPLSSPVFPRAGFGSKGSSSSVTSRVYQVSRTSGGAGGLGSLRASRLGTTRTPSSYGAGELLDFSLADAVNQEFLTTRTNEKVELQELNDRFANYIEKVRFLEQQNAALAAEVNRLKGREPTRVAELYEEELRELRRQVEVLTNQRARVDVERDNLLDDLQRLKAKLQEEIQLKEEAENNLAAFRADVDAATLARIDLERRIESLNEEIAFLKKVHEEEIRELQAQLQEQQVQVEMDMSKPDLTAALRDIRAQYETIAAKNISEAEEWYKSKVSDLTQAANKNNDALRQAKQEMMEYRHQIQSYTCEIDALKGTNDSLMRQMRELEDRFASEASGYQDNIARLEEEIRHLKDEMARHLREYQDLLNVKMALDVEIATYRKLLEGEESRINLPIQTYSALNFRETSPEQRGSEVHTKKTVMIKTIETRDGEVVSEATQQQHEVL
Sequence of UniProt P17812 (P17812 whole entry, looked up): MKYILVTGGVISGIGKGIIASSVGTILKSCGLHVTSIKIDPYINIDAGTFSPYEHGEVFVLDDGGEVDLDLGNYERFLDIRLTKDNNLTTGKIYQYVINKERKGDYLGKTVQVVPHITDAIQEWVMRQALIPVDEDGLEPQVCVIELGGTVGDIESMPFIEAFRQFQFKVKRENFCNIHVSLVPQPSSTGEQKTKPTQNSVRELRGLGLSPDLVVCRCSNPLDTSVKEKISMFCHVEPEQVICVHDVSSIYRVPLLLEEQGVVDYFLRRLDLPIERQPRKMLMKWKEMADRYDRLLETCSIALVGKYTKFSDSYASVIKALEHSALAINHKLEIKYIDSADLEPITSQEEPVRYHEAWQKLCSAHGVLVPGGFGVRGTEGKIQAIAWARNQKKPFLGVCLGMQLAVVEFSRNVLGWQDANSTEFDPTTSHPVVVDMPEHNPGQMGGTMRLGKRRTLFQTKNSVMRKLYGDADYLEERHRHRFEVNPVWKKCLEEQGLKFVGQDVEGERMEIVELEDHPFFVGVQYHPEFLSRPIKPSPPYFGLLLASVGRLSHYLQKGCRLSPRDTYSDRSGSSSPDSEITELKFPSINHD
Sequence of UniProt Q6UWP2 (Q6UWP2 whole entry, looked up): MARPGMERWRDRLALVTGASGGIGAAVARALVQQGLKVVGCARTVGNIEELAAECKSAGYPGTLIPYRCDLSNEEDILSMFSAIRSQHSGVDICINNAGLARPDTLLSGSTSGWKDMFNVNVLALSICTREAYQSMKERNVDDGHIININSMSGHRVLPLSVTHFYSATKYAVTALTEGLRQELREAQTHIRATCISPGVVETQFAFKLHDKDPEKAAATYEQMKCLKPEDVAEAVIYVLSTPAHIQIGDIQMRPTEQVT
Sequence of UniProt Q96LJ7 (Q96LJ7 whole entry, looked up): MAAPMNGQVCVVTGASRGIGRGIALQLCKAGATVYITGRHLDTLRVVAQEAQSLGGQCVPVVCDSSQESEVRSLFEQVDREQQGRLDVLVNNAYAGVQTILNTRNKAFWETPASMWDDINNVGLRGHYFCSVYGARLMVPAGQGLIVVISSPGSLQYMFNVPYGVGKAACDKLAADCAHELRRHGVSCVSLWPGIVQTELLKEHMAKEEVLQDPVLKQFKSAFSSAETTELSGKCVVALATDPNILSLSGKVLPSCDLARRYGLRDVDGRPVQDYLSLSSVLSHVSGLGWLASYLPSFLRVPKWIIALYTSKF

As for COG4 (UniProt Q9H9E3), the log2 fold change in the assay with lapatinib was -0.02; with pictilisib it was -0.164; with crizotinib, -0.088; in assay [1] it was -0.014; with duvelisib, 0.022; in the assay with gandotinib, -0.207. Further, the log2 fold change with tozasertib is 0.018; with doramapimod it was 0.026; with bafetinib, 0.025; in assay [2], 0.036.

With COG3 (UniProt Q96JB2), the log2 fold change is -0.036 with lapatinib; -0.054 with pictilisib; -0.062 in the assay with crizotinib; -0.036 in [1]; 0.006 with duvelisib; -0.064 with gandotinib. Also, the log2 fold change with tozasertib is 0.015; with doramapimod, 0.03; with bafetinib, 0.003; in [2] it was 0.093.

Regarding DIAPH1 (UniProt O60610), the log2 fold change was -0.007 with lapatinib; 0.014 in the assay with pictilisib; 0.004 with crizotinib; 0.06 in assay [1]; -0.006 in the assay with duvelisib; -0.063 with gandotinib. Also, the log2 fold change in the assay with tozasertib is 0.004; with doramapimod, -0.003; with bafetinib it was -0.001; in [2] it was -0.021.

Regarding CXXC1 isoform 2 (UniProt Q9P0U4), the log2 fold change with lapatinib was -0.024; with pictilisib, 0.107; with crizotinib, -0.089; in assay [1], 0.058; with duvelisib, 0.154; in the assay with gandotinib it was -0.046. Moreover, the log2 fold change with tozasertib is -0.028; with doramapimod, 0.018; with bafetinib it was -0.047; in [2], 0.005.

For DNAH10 (UniProt Q8IVF4), the log2 fold change with lapatinib is -0.075; with pictilisib, 0.066; with crizotinib, -0.136; in assay [1], -0.553 (active); with duvelisib, 0.044; with gandotinib, 0.172. Moreover, the log2 fold change with tozasertib was -0.024; in the assay with doramapimod, 0.076; with bafetinib, -0.08; in assay [2], 0.196.

With DERA (UniProt Q9Y315), the log2 fold change with lapatinib is -0.002; with pictilisib, -0.028; with crizotinib, -0.015; in [1], 0.732 (active); with duvelisib, -0.004; with gandotinib it was -0.072. In addition, the log2 fold change in the assay with tozasertib is -0.028; with doramapimod it was -0.001; in the assay with bafetinib, 0.012; in assay [2], -0.132.

As for DES (UniProt P17661), the log2 fold change with lapatinib was -0.079; with pictilisib it was -0.03; in the assay with crizotinib, -0.082; in assay [1], -0.301; in the assay with duvelisib, 0.098; with gandotinib it was 0.13. Moreover, the log2 fold change in the assay with tozasertib was -0.014; with doramapimod, 0.047; with bafetinib, -0.051; in assay [2], 0.121.

Regarding CNP (UniProt P09543), the log2 fold change with lapatinib was 0.014; in the assay with pictilisib, 0.015; with crizotinib, -0.023; in [1], 0.002; with duvelisib, -0.002; with gandotinib it was -0.047. Further, the log2 fold change with tozasertib is 0.012; with doramapimod it was 0.039; with bafetinib, -0.026; in assay [2], 0.022.

With CUEDC2 (UniProt Q9H467), the log2 fold change with lapatinib was 0.018; in the assay with pictilisib it was -0.119; with crizotinib, 0.001; in assay [1], 0.528 (active); in the assay with duvelisib, -0.009; with gandotinib, -0.026. Also, the log2 fold change with tozasertib was -0.055; with doramapimod, 0.022; with bafetinib, -0.073; in assay [2], -0.082.

Regarding CTPS1 (UniProt P17812), the log2 fold change with lapatinib is -0.007; in the assay with pictilisib, -0.015; in the assay with crizotinib, -0.044; in assay [1], 0.004; with duvelisib, -0.003; with gandotinib, -0.052. Also, the log2 fold change with tozasertib is -0.004; with doramapimod, 0.005; in the assay with bafetinib, 0.078; in [2], 0.015.

Turning to DHRS1 (UniProt Q96LJ7), the log2 fold change was -0.138 in the assay with lapatinib; -0.089 in the assay with pictilisib; -0.014 with crizotinib; -0.037 in assay [1]; 0.406 (active) with duvelisib; 0.099 in the assay with gandotinib. Also, the log2 fold change with tozasertib is -0.281; with doramapimod, -0.015; in the assay with bafetinib, 0.056; in assay [2], 0.092.

On to DHRS11 (UniProt Q6UWP2), for which the log2 fold change with lapatinib is -0.017; in the assay with pictilisib, 0.014; in the assay with crizotinib, 0.024; in assay [1], -0.035; with duvelisib it was 0.024; with gandotinib it was -0.007. Moreover, the log2 fold change with tozasertib is 0.028; with doramapimod, -0.032; with bafetinib, -0.051; in [2] it was -0.02.

Take DOK1 (UniProt Q99704): the log2 fold change with lapatinib was 0.01; with pictilisib, -0.026; with crizotinib, 0.007; in assay [1] it was -0.056; in the assay with duvelisib, -0.002; in the assay with gandotinib, 0.042. For the same target, the log2 fold change with tozasertib is 0.008; with doramapimod it was 0.044; with bafetinib it was -0.006; in assay [2], -0.001.
